Experimental data taken from PubChem BioAssay (NCATS).
Inconclusive results are not listed. A call without a number means that no potency is given here. A number with no mark means an inactive call. Calls of active or inactive are those of the source. The call rests on the fitted dose curve; in most records, active means well fitted curve in the direction sought with a large enough effect; inconclusive means small, poorly fitted or top-dose-only effect, or another doubt; inactive means no such curve, though single readings can be large; an effect the other way counts as inactive or inconclusive.

Legend:
[1] = qHTS for Inhibitors of Plasmodium falciparum (GB4) proliferation (AID 504315); further: nearly all actives have a fitted effect of over 50% in size; further: potency means the concentration at half of the fitted maximal effect
Procedure, shortened: (§1)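 Erythrocytes infected with P. falciparum line (0.3% parasitemia, 2.5% hematocrit final) incubated with compounds 72 h at 37 °C, 5% CO2; SYBR Green lysis buffer added, fluorescence read next day. Normalized to 0.29 uM artemisinin and DMSO.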

[2] = qHTS for Inhibitors of Plasmodium falciparum (CP250) proliferation (AID 504320)
Procedure, shortened: as §1

[3] = qHTS for Inhibitors of Plasmodium falciparum (7G8) proliferation (AID 504316); further: nearly all actives have a fitted effect of over 65% in size; further: potency means the concentration at half of the fitted maximal effect
Procedure, shortened: as §1

[4] = qHTS for Inhibitors of Plasmodium falciparum (HB3) proliferation (AID 504318); further: nearly all actives have a fitted effect of over 60% in size; further: potency means the concentration at half of the fitted maximal effect
Procedure, shortened: as §1

[5] = target: Ubiquitin carboxyl-terminal hydrolase 1 (Homo sapiens) (UniProt O94782); test: Inhibitors of USP1/UAF1: Pilot qHTS (AID 504865);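 further: rhodamine fluorescence freed from ubiquitin-rhodamine substrate followed over time; top concentration of the series differs between compounds; nearly all actives have a fitted effect of over 35% in size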
Chain of Ubiquitin carboxyl-terminal hydrolase 1 (Homo sapiens) (O94782 whole entry, looked up): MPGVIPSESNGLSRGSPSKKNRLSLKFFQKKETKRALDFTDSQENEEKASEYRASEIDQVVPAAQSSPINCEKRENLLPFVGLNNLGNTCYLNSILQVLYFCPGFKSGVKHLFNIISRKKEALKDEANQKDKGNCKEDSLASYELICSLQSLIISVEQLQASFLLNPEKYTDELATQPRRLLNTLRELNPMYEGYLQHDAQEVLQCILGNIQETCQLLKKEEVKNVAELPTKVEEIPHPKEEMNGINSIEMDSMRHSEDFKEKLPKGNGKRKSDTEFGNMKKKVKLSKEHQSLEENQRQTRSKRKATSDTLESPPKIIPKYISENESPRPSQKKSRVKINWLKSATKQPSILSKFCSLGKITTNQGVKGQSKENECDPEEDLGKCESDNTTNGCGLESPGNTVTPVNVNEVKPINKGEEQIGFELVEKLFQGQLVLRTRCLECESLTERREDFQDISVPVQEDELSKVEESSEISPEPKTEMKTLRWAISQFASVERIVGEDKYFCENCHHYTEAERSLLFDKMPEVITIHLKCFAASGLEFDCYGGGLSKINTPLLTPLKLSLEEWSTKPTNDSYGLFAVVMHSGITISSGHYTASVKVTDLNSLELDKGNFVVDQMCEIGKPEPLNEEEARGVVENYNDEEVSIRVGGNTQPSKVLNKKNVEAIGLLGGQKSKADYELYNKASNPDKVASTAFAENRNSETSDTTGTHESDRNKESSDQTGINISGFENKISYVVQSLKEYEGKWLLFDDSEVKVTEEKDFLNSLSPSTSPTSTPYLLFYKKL
Procedure, shortened: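 Deubiquitinase activity followed as kinetic rhodamine fluorescence release from 150 nM Ub-Rho. 1 nM USP1/UAF1 with compound, after 15 min room-temperature preincubation, in HEPES pH 7.8 buffer containing TCEP, EDTA, BSA and Tween-20.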

[6] = qHTS profiling for inhibitors of Plasmodium falciparum proliferation (AID 504749); further: nearly all actives have a fitted effect of over 60% in size; settings: P. falciparum in erythrocytes, SYBR Green DNA, 72 h, at 28.7 µM (top of the series)
Procedure, shortened: (§2)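 Infected RBCs, 0.3% parasitemia/2.5% Hct final; cpd 72 h, 37 C, 5% CO2; lysis buffer with saponin/triton/SYBR Green I, o/n RT dark; FI 485/535; norm. to artemisinin (0.29 uM) and DMSO.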

[7] = system: AA1029; test: as above; settings: P. falciparum in erythrocytes, SYBR Green DNA, 72 h; series mostly up to 28.7 µM
Procedure, shortened: as §2

[8] = system: ATS189; test: as above; settings: P. falciparum in erythrocytes, SYBR Green DNA, 72 h; series mostly up to 28.7 µM
Procedure, shortened: as §2

[9] = system: CP185; test: as above; settings: P. falciparum in erythrocytes, SYBR Green DNA, 72 h; series mostly up to 28.7 µM
Procedure, shortened: as §2

[10] = system: CP201; test: as above; settings: P. falciparum in erythrocytes, SYBR Green DNA, 72 h; series mostly up to 28.7 µM
Procedure, shortened: as §2

[11] = system: CP238; test: as above; settings: P. falciparum in erythrocytes, SYBR Green DNA, 72 h; series mostly up to 28.7 µM
Procedure, shortened: as §2

[12] = system: CP252; test: as above; settings: P. falciparum in erythrocytes, SYBR Green DNA, 72 h; series mostly up to 28.7 µM
Procedure, shortened: as §2

[13] = system: CP265; test: as above; settings: P. falciparum in erythrocytes, SYBR Green DNA, 72 h; series mostly up to 28.7 µM
Procedure, shortened: as §2

[14] = system: CP286; test: as above; settings: P. falciparum in erythrocytes, SYBR Green DNA, 72 h; series mostly up to 28.7 µM
Procedure, shortened: as §2

[15] = system: CP305; test: as above; settings: P. falciparum in erythrocytes, SYBR Green DNA, 72 h; series mostly up to 28.7 µM
Procedure, shortened: as §2

[16] = system: CP325; test: as above; settings: P. falciparum in erythrocytes, SYBR Green DNA, 72 h; series mostly up to 28.7 µM
Procedure, shortened: as §2

[17] = system: DFO2036; test: as above; settings: P. falciparum in erythrocytes, SYBR Green DNA, 72 h; series mostly up to 28.7 µM
Procedure, shortened: as §2

[18] = system: FAB9; test: as above; settings: P. falciparum in erythrocytes, SYBR Green DNA, 72 h; series mostly up to 28.7 µM
Procedure, shortened: as §2

[19] = system: PC15; test: as above; settings: P. falciparum in erythrocytes, SYBR Green DNA, 72 h; series mostly up to 28.7 µM
Procedure, shortened: as §2

[20] = system: PC49; test: as above; settings: P. falciparum in erythrocytes, SYBR Green DNA, 72 h; series mostly up to 28.7 µM
Procedure, shortened: as §2

## C[C@H]1Cc2c(COc3ccccc3)nc3c(c2CO1)CN(S(=O)(=O)c1ccc(C#N)cc1)CC3
[1]
  Potency: inactive
[2]
  Potency: inactive

## CC(CCN1CCCCc2nc(C)c(C)cc21)=NO[C@@H](C)c1cn([C@H](CO)Cc2ccccc2)nn1
[1]
  Potency: inactive
[2]
  Potency: inactive

## COC(=O)CCCC1=CC2=C(c3ccccc3)C(=O)C(C)(OC(=O)C3CCCC3)C(=O)C2=CN1CCc1c[nH]c2ccccc12 (stereo not given)
[1]
  Potency: inactive
[3]
  Potency: inactive
[2]
  Potency: inactive

## CCCCC1=CC2=C(c3ccco3)C(=O)C(C)(OC(=O)c3ccc(OC)cc3)C(=O)C2=CN1CCOC (stereo not given)
[1]
  Potency: inactive
[4]
  Potency: inactive
[2]
  Potency: inactive

## C[C@@H]1CC[C@H]2C(=O)N(Cc3ccccc3)C[C@H](O)CN2[C@H]1c1ccc(Br)cc1
[1]
  Potency: inactive
[2]
  Potency: inactive

## COC(=O)C1=C(C(=O)OC)[C@@H]2N(C)c3ccc(OC)cc3[C@@]23C[C@@H](C(=O)OC)N(S(=O)(=O)c2c(C)noc2C)C3=N1
[1]
  Potency: inactive
[4]
  Potency: inactive
[2]
  Potency: inactive

## CCCCC1=CC2=CC(=O)C(C)(OC(=O)CC)C(=O)C2=CN1C1CCCC1 (stereo not given)
[1]
  Potency: inactive
[3]
  Potency: inactive
[2]
  Potency: inactive

## COc1ccc(O[C@H]2C=C[C@@H](c3ccccc3)O[C@H]2COC(=O)CCC(C)=NO[C@H](C)c2cn([C@H](CO)Cc3ccccc3)nn2)cc1
[1]
  Potency: inactive
[3]
  Potency: 1.51 µM (active)
[2]
  Potency: inactive

## COC(=O)CCC(=O)OC1(C)C(=O)C2=CN(C(CO)CO)C(c3ccc(OC)cc3)=CC2=C(Br)C1=O (stereo not given)
[1]
  Potency: inactive
[4]
  Potency: inactive
[2]
  Potency: inactive

## COCOc1c2c(c(OCOC)c3c(OCOC)cccc13)C(=NNS(C)(=O)=O)C1=C2CCCC1
[1]
  Potency: inactive
[3]
  Potency: 1.69 µM (active)
[2]
  Potency: inactive

## CC=Cc1cc2ccccc2c2c(C(=O)OC)c(C(=O)OC)c(C(=O)OC)n12
[1]
  Potency: inactive
[3]
  Potency: inactive
[2]
  Potency: inactive

## CC1COc2ccccc2C1=O (stereo not given)
[1]
  Potency: 1.9 µM (active)
[4]
  Potency: 1.9 µM (active)

## C[C@@H]1CC[C@H]2C(=O)N(Cc3cccc([N+](=O)[O-])c3)C[C@H](O)CN2[C@@H]1c1ccc(Br)cc1
[1]
  Potency: inactive
[3]
  Potency: inactive
[2]
  Potency: inactive

## COC(=O)C1=C(C(=O)OC)[C@@H]2N(Cc3ccccc3)c3ccccc3[C@@]23C[C@@H](C(=O)OC)N(C(=O)c2ccc(Br)cc2)C3=N1
[2]
  Potency: inactive

## COC(=O)CC1c2ccccc2C=C(/C=C/c2ccc3c(c2)OCO3)N1C(=O)OC (stereo not given)
[2]
  Potency: inactive

## CC(C)Nc1oc(-c2ccccc2)nc1C=Cc1ccccc1
[2]
  Potency: inactive

## COC(=O)C1=C(C(=O)OC)[C@@H]2N(C)c3ccc(OC)cc3[C@@]23C[C@@H](C(=O)OC)N(S(=O)(=O)c2ccc(C#N)cc2)C3=N1
[2]
  Potency: inactive

## COc1cc2c(cc1OC)[C@@H]1O[C@](CCCCN3C(=O)c4ccccc4C3=O)(C2)OC2=C1C(=O)CCC2
[3]
  Potency: 1.69 µM (active)
[2]
  Potency: inactive

## COc1ccc([C@]23Cc4cc(C#N)ccc4[C@H](O2)c2c(cc(-c4ccccc4)oc2=O)O3)cc1
[3]
  Potency: 1.35 µM (active)
[2]
  Potency: inactive

## C#CCCOC(=O)N1C2=NC(C(=O)OC)=C(C(=O)OC)[C@@H]3N(C)c4ccc(OC)cc4[C@]23C[C@H]1C(=O)OC
[2]
  Potency: inactive

## CC(=O)OC[C@H]1O[C@H](C#Cc2ccc(C(C)(C)C)cc2)C=C[C@H]1OC(C)=O
[3]
  Potency: 1.69 µM (active)

## COC(=O)C1=C(C(=O)OC)[C@@H]2Nc3ccccc3[C@@]23C[C@@H](C(=O)OC)N(C(=O)c2cc(C)oc2C)C3=N1
[3]
  Potency: 1.69 µM (active)
[4]
  Potency: 1.69 µM (active)
[2]
  Potency: inactive

## CC(=O)OCC(=O)[C@@]1(O)CCC2C3CCC4=CC(=O)CC[C@]4(C)C3=CC[C@@]21C (stereo not given in full)
[5]
  Potency: inactive
[6]; parasite line A
  activity, negative = inhibition: 11%
[6]; parasite line B
  activity, negative = inhibition: 2.99%
[7]
  Potency: inactive
[8]
  Potency: inactive
[9]
  Potency: inactive
[10]
  Potency: inactive
[11]
  Potency: inactive
[12]
  Potency: inactive
[13]
  Potency: inactive
[14]
  Potency: inactive
[15]
  Potency: inactive
[16]
  Potency: inactive
[17]
  Potency: inactive
[18]
  Potency: inactive
[19]
  Potency: inactive
[20]
  Potency: inactive

## C[C@H]1Cc2c(-c3ccccc3)nc3c(c2CO1)CN(C(=O)NCCc1c[nH]c2ccccc12)CC3
[3]
  Potency: inactive
[4]
  Potency: inactive
[2]
  Potency: inactive

## CCCCCCC#C[C@@H]1C=C[C@H](OC(C)=O)[C@@H](COC(C)=O)O1
[2]
  Potency: inactive

## COC(=O)C1=C(C(=O)OC)[C@@H]2N(Cc3ccccc3)c3ccccc3[C@@]23C[C@@H](C(=O)OC)N(S(=O)(=O)c2ccc(OC)cc2)C3=N1
[4]
  Potency: 1.9 µM (active)

## COC(=O)C1=C(C(=O)OC)[C@@H]2N(C)c3ccccc3[C@@]23C[C@@H](C(=O)OC)N(S(=O)(=O)c2ccc4c(c2)OCCN4C)C3=N1
[1]
  Potency: 2.39 µM (active)
[2]
  Potency: inactive

## COCOc1ccc(OC)cc1C(=O)C=Cc1ccc(OC)c(Br)c1
[4]
  Potency: 1.69 µM (active)

## COc1ccc(C=CC2=CC3(C)CC2(C)C(c2ccc(OC)cc2)CC3=O)cc1 (stereo not given)
[3]
  Potency: 1.69 µM (active)
[2]
  Potency: inactive

## O=C1C=CC2(OCCCO2)C(Br)=C1CO
[3]
  Potency: inactive
[2]
  Potency: inactive

## COc1ccc(CN2C=C3C(=O)C(C)(OC(=O)CCc4ccccc4)C(=O)C=C3C=C2c2ccc(C#N)cc2)cc1 (stereo not given)
[1]
  Potency: inactive
[2]
  Potency: inactive

## CCN1C(=O)N(C)[C@@H](c2ccccc2)C(C(C)=O)=C1C
[3]
  Potency: inactive
[4]
  Potency: inactive
[2]
  Potency: inactive

## CCN(CC)CCCN1C=C2C(=O)C(C)(OC(=O)c3cccs3)C(=O)C=C2C=C1CCCC(=O)OC (stereo not given)
[3]
  Potency: inactive
[4]
  Potency: inactive
[2]
  Potency: inactive
